The nature of test [1]: qHTS assay to identify small molecule antagonists of the estrogen receptor beta (ER-beta) signaling pathway - cell viability counter screen (AID 1259382; active = well fitted curve in the direction sought with a large enough effect in the repeat runs; an effect the other way counts as inactive or inconclusive; also: nearly all actives have a fitted effect of over 55% in size; also: potency is read from the fitted curve at half-maximal effect;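 as to activity change, negative = cytotoxicity: HEK293T cells carrying ER-beta-UAS-bla reporter stimulated with estradiol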). As to conditions: ER-beta-UAS-bla HEK293T viability, CellTiter-Glo luminescence, 16 h; series mostly up to 92.4 µM. The method, boiled down:
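CellTiter-Glo ATP luminescence measured after the LiveBLAzer read in the same wells; ER-beta-UAS-bla HEK293T cells, 16 hr compound treatment with 1nM 17-beta-estradiol agonist at 37C, 5% CO2.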
Background: Quantitative high-throughput screening tests each substance at several concentrations.

Test [2] concerns the target Estrogen receptor (Homo sapiens) (UniProt P03372). Description: qHTS assay to identify small molecule agonists of the estrogen receptor alpha (ER-alpha) signaling pathway in the presence of an antagonist (AID 1259383). Also: nearly all actives have a fitted effect of over 15% in size. Also: potency is read from the fitted curve at half-maximal effect. As to activation: top concentration of the series differs between compounds. Conditions: VM7Luc4E2 cells, ERE-luciferase, +ICI-182,780, 22 h; series mostly up to 92.4 µM. The method, boiled down: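 Luminescent ERE-luciferase reporter, VM7Luc4E2 cells (endogenous ER-alpha); 10.0nM ICI-182,780 final; 15-point compound titration; 22hr at 37C; ONE-Glo, 30min RT.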

Test [3] in a line: qHTS assay to identify small molecule agonists or antagonists of the thyroid stimulating hormone receptor (TSHR) signaling pathway - wild type cell line counter screen (AID 1259384). As to conditions: HEK293 wild type, cAMP HTRF counter-screen, stronger effect = higher value; series mostly up to 92.4 µM. A digest of the protocol: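 Wild-type HEK293 cells were plated 18 h at 37 C/5% CO2, pin-dosed with compound plus Ro20-1724 medium, held 30 min at room temperature, then given cAMP-d2 and anti-cAMP-cryptate; fluorescence was read after 1 h. Fifteen concentrations, triplicate.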

The target in test [4] is Thyrotropin receptor (Homo sapiens) (UniProt P16473). As to the kind of experiment: qHTS assay to identify small molecule antagonists of the thyroid stimulating hormone receptor (TSHR) signaling pathway (AID 1259385). Also: nearly all actives have a fitted effect of over 20% in size. Also: potency is read from the fitted curve at half-maximal effect. As to conditions: TSHR-HEK293 cAMP HTRF, TSH-stimulated antagonist mode; series mostly up to 92.4 µM. A digest of the protocol: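 TSHR-HEK293 cells were plated and held 18 h at 37C/5% CO2, then given compound plus Ro20-1724 and stimulated with TSH at 1.5 ng/mL final. After 30 min at room temperature, cAMP was detected with cAMP-d2/anti-cAMP-cryptate (1 h) by fluorescence.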
Chain of Thyrotropin receptor (Homo sapiens) (P16473 whole entry, looked up): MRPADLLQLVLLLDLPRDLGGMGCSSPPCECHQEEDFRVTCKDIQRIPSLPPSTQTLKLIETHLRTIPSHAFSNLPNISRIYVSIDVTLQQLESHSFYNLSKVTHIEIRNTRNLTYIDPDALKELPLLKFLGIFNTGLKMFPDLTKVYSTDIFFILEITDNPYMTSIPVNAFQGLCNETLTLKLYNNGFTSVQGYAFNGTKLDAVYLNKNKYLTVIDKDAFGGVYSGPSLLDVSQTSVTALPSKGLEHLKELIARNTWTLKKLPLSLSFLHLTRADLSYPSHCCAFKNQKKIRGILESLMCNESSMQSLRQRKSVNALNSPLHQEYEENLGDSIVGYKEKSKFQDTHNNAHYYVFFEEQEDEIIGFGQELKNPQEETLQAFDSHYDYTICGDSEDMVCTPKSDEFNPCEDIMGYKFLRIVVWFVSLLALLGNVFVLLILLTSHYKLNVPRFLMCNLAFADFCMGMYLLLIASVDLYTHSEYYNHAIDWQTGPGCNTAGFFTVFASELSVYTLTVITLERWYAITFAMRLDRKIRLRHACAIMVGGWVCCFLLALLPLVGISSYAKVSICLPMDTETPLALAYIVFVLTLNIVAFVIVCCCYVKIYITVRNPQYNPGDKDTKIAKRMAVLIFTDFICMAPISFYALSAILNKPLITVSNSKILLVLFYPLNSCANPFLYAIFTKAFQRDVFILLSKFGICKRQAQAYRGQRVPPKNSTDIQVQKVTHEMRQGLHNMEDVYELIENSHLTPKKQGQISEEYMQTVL

Test [5] can be described thus: qHTS assay to identify small molecule agonists of the estrogen receptor alpha (ER-alpha) signaling pathway in the presence of an antagonist - cell viability counter screen (AID 1259386; active = well fitted curve in the direction sought with a large enough effect in the repeat runs; an effect the other way counts as inactive or inconclusive;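 also: cells exposed to compounds for 22 h at 37 °C before the viability read; nearly all actives have a fitted effect of over 30% in size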). As to conditions: VM7Luc4E2 viability, CellTiter-Fluor fluorescence, 22 h; series mostly up to 92.4 µM. A digest of the protocol: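 Using estrogen-depleted VM7Luc4E2 cells, the 15-concentration compound series was applied together with 10.0nM ICI-182,780 and incubated 22hr at 37C/5% CO2. Cell viability was then scored by CellTiter-Fluor.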

Test [6] concerns the target Progesterone receptor (Homo sapiens) (UniProt P06401). Description: qHTS assay to identify small molecule antagonists of the progesterone receptor (PR) signaling pathway (AID 1346795; active = well fitted inhibition curve with a large enough effect in the signal ratio in the repeat runs, not every such curve was filed as active; the % refers to the signal ratio; also: potency is read from the fitted curve at half-maximal effect). As to conditions: PR-UAS-bla HEK293T, beta-lactamase FRET ratio, 16 h; series mostly up to 92.4 µM. A digest of the protocol:
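Antagonist mode: compounds tested against 1 nM (final) promegestone stimulation in HEK293T cells expressing PR-UAS-bla reporter, 16 hr at 37C, 5% CO2; beta-lactamase activity detected via B/G FRET substrate after 2 hr at room temperature.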

Test [7] in a line: qHTS assay to identify small molecule antagonists of the progesterone receptor (PR) signaling pathway - cell viability counter screen (AID 1346798; active = well fitted curve in the direction sought with a large enough effect in the repeat runs; an effect the other way counts as inactive or inconclusive; also: nearly all actives have a fitted effect of over 50% in size; also: potency is read from the fitted curve at half-maximal effect). As to conditions: PR-UAS-bla HEK293T viability, CellTiter-Glo luminescence, 16 h; series mostly up to 92.4 µM. A digest of the protocol: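 Counter screen for cytotoxicity: viability of PR-UAS-bla HEK293T cells was measured with CellTiter-Glo luminescence following 16 hr compound exposure in the presence of R5020.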

Test [8] in a line: qHTS assay to identify small molecule agonists of the progesterone receptor (PR) signaling pathway - cell viability counter screen (AID 1346799). Also: nearly all actives have a fitted effect of over 45% in size. Also: potency is read from the fitted curve at half-maximal effect. Conditions: PR-UAS-bla HEK293T viability, CellTiter-Glo luminescence, 16 h; series mostly up to 92.4 µM. The method, boiled down: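 Cells (PR-UAS-bla HEK293T) are plated at 3,000/well in 2% charcoal-stripped FBS medium, rested 6 hr, dosed and incubated 16 hr at 37C. CellTiter-Glo is then added and luminescence measured after 30 min at room temperature.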

Test [9] concerns the target Progesterone receptor (Homo sapiens) (UniProt P06401). As to the kind of experiment: qHTS assay to identify small molecule agonists of the progesterone receptor (PR) signaling pathway (AID 1346784). Also: nearly all actives have a fitted effect of over 30% in size. As to conditions: PR-UAS-bla HEK293T, beta-lactamase FRET ratio, 16 h; series mostly up to 92.4 µM. The method, boiled down:
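Cells (PR-UAS-bla HEK 293T, GripTite) were plated in assay medium containing 2% charcoal-stripped FBS and incubated 6 hr. Test compounds in DMSO were added for 16 hr at 37C. FRET substrate was then loaded for 2 hr at room temperature before fluorescence reading.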

Where “and” joins values, the source holds several entries; their conditions need not be identical. Identical values can stand only once. Records with an inconclusive call do not appear. More than one record can exist for a structure, and the calls need not agree. Calls of active or inactive are those of the source. Unless noted, calls follow the shape of the full dose curve.
% is scaled to controls: 0 for no effect and ±100 for the full control effect.

Chain of Progesterone receptor (Homo sapiens) (P06401 whole entry, looked up): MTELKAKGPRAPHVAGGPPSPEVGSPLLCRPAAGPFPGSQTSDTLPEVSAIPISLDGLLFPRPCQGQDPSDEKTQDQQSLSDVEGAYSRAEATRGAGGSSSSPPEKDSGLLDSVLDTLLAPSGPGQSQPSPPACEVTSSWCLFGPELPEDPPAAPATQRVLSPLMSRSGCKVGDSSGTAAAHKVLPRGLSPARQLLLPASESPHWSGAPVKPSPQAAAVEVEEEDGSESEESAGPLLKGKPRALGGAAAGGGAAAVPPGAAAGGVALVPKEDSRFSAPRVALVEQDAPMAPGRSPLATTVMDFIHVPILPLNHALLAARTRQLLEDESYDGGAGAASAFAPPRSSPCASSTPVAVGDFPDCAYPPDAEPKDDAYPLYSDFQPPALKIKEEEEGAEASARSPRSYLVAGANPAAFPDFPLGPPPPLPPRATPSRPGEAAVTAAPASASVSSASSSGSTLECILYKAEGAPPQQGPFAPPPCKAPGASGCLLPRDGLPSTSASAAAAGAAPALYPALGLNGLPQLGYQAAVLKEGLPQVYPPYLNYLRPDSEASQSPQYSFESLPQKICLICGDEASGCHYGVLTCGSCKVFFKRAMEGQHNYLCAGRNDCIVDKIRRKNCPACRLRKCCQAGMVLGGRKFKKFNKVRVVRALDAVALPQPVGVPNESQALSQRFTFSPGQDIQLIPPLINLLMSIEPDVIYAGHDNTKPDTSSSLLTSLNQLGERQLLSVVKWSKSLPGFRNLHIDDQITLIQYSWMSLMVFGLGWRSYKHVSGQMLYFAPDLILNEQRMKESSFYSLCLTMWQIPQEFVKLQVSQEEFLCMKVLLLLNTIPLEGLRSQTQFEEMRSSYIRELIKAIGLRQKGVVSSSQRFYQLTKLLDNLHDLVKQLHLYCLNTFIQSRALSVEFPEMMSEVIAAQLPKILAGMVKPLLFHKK
Chain of Estrogen receptor (Homo sapiens) (P03372 whole entry, looked up): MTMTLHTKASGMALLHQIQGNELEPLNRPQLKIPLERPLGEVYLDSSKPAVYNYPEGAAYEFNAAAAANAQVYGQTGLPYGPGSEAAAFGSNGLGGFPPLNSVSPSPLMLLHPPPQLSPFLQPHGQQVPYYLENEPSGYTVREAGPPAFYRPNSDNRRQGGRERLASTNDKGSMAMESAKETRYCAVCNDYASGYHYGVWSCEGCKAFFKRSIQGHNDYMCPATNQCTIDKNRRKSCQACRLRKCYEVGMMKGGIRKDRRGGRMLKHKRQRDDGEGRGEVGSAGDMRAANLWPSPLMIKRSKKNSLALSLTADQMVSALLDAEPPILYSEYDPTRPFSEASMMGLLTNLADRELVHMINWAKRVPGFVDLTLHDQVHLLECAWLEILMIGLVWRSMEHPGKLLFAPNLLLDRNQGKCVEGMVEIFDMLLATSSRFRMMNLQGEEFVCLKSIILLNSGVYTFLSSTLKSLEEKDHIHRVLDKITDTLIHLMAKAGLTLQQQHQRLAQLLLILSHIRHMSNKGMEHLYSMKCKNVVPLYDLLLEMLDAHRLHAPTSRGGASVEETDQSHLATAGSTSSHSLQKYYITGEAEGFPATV

`CC(C)(N)CO`: the Potency result in test [1], in test [2], in [4], in test [5], in [6] and in test [7] was “inactive” in each case. Besides, the Potency entry in test [8] was “inactive”. The outcome in test [3] was inactive.
On to `O=S1(=O)CC=CC1`, for which the Potency entry in test [1], in test [2], in test [4], in [5], in [9] and in test [7] was “inactive” each time. In test [8], the Potency result is “inactive”. Further, the compound was called inactive in test [3].
Regarding `COc1ccc(Nc2ccccc2)c(C)c1`, the Potency entry in test [1], in test [2], in [4], in test [5], in [9] and in test [7] was “inactive” throughout. The Potency entry in test [8] was “inactive”. In addition, the outcome in test [3] was inactive.
As to `C=CCNC(N)=S`, the Potency entry in test [1], in test [4], in test [5], in test [9], in test [6] and in test [7] was “inactive” in each case. In addition, the outcome in [3] was inactive. Further, the Potency in test [8] was 21.2 µM (active) and inactive.
Take `CC(C)(C)[C@@H](O)[C@@H](Cc1ccc(Cl)cc1)n1cncn1`: the Potency entry in [1], in test [4], in test [5], in [9], in test [7] and in [8] was “inactive” throughout. The result in test [3] was inactive. Also, the Potency in test [6] is 48.2 µM (active).
Turning to `CCCCC(CC)COC(=O)C(C#N)=C(c1ccccc1)c1ccccc1` (stereo not given), the Potency result in [1], in [5], in [9] and in [7] was “inactive” throughout. Besides, the compound was called inactive in test [3]. For the same compound, the Potency is 61.1 µM (active) in [4] and 8.63 µM (active) in [6].
Turning to `OC[C@H]1O[C@@](CO)(O[C@H]2O[C@H](CO)[C@@H](O)[C@H](O)[C@H]2O)[C@@H](O)[C@@H]1O`, the Potency entry in test [1], in [2], in [5], in test [9], in test [6] and in test [7] was “inactive” throughout. Besides, in test [8], the Potency result is “inactive”.
For `Cc1ccc2oc(=O)ccc2c1`, the Potency result in test [1], in test [2], in [4], in test [5], in test [9] and in test [7] was “inactive” in each case. Besides, the Potency entry in test [8] is “inactive”. The call in test [3] was inactive.
With `CC[C@H](C)C(=O)O[C@H]1C[C@@H](C)C=C2C=C[C@H](C)[C@H](CC[C@@H]3C[C@@H](O)CC(=O)O3)[C@H]21`, the Potency in [1] is 39.1 µM (active) and 26.6 µM (active); in test [7] it was 62 µM (active); in test [8] it was 7.66 µM (active). The Potency result in test [2], in [4] and in [5] was “inactive” in each case. The compound was classed as inactive in test [3].
On to `CCCCCCCCCCCCCCCO`, for which the Potency result in test [1], in [4], in [5], in test [9], in test [6] and in test [7] was “inactive” in each case. Moreover, in test [8], the Potency result was “inactive”. Further, in test [3], the compound was classed as inactive.
With `CCN(CC)CCCC(C)Nc1ccnc2cc(Cl)ccc12` (stereo not given), the activity change, negative = cytotoxicity was -20.4% [at 8.39 µM] (inactive) and -8.86% [at 19 µM] (inactive) in [1]; 3.8% [at 8.39 µM] (inactive) in test [7]. Further, in [2], the activation was -0.124% [at 8.39 µM] (inactive) and -1.51% [at 19 µM] (inactive).
Regarding `C=CCOC(=O)c1ccccc1C(=O)OCC=C`, the Potency entry in test [1], in [2], in [4], in [5], in test [9] and in test [7] was “inactive” in each case. Further, the Potency entry in test [8] is “inactive”. Besides, the compound was classed as inactive in test [3].
As to `COS(C)(=O)=O`, the Potency entry in test [1], in test [2], in test [4], in [5], in test [7] and in [8] was “inactive” throughout. Further, the compound was called inactive in [3].
On to `c1c[nH]cn1`, for which the Potency result in test [1], in [2], in test [5], in test [6], in [7] and in test [8] was “inactive” in each case.
With `COCCCOc1ccnc(CS(=O)c2nc3ccccc3[nH]2)c1C` (stereo not given), the Potency result in test [1], in test [4], in test [5], in test [9] and in test [7] was “inactive” in each case. Further, the compound was classed as inactive in test [3]. The Potency in test [6] was 60.9 µM (active) and inactive.
With `O=C(O)CC(C(=O)O)C(CC(=O)O)C(=O)O` (stereo not given), the Potency result in test [1], in test [2], in [4], in test [5], in test [6] and in test [7] was “inactive” each time. For the same compound, the Potency entry in test [8] is “inactive”. In test [3], the result was inactive.
On to `Fc1ccc(Br)cc1`, for which the Potency entry in test [1], in [4], in test [5], in test [9], in test [7] and in test [8] was “inactive” throughout. The Potency in test [2] was 61.8 µM (active) and inactive. Also, the compound was called inactive in [3].
For `CCCCCCCCCCCCCCO`, the Potency result in test [1], in test [2], in test [4], in [5], in test [6] and in [7] was “inactive” each time. In addition, in test [8], the Potency result was “inactive”. Besides, the compound was called inactive in [3].
With `Cc1cccc(O)c1`, the Potency entry in test [1], in test [2], in test [5], in [9], in [6] and in test [7] was “inactive” each time. Moreover, the Potency result in [8] was “inactive”.
As to `O=C(OCCOCCOC(=O)c1ccccc1)c1ccccc1`, the Potency entry in [1], in test [2], in test [4], in test [5], in test [9] and in test [7] was “inactive” throughout. Moreover, in test [8], the Potency result is “inactive”. Moreover, the outcome in test [3] was inactive.
Take `c1ccc2scnc2c1`: the Potency result in test [1], in test [2], in [4], in test [5], in test [6] and in [7] was “inactive” throughout. In addition, the Potency entry in test [8] is “inactive”. In addition, the call in test [3] was inactive.
As for `CCOC(=O)NNc1nncc2ccccc12`, the Potency result in [1], in test [2], in test [4], in test [5], in test [9] and in test [7] was “inactive” in each case. In test [8], the Potency result was “inactive”. In addition, the outcome in [3] was inactive.
For the compound `CC(=O)c1ccccc1`, the Potency entry in test [1], in [2], in test [4], in test [5], in test [7] and in test [8] was “inactive” throughout. Besides, the compound was called inactive in [3].
Turning to `O=C(O)CCCCCCCCCCC(=O)O`, the Potency result in test [1], in [2], in [4], in test [5], in test [7] and in [8] was “inactive” each time. In addition, in test [3], the compound was called inactive.
Consider `O=C(O)CCCC[C@@H]1SC[C@@H]2NC(=O)N[C@@H]21`, for which the Potency entry in test [1], in test [2], in [4], in [5], in test [7] and in [8] was “inactive” in each case. Further, in test [3], the compound was classed as inactive.
`CC(=O)CC(=O)Nc1ccccc1`: the Potency result in test [1], in test [4], in [5], in test [6], in test [7] and in [8] was “inactive” each time. For the same compound, the call in test [3] was inactive.
With `CCCC(C)=O`, the Potency result in test [1], in [5], in test [9], in test [7] and in test [8] was “inactive” in each case.
`C[C@H]1C[C@H]2[C@@H]3CCC4=CC(=O)C=C[C@]4(C)[C@@]3(F)[C@@H](O)C[C@]2(C)[C@@]1(O)C(=O)CO`: the Potency result in test [1], in test [5] and in test [7] was “inactive” throughout.
Consider `Cc1ccc(S(N)(=O)=O)cc1`, for which the Potency entry in test [1], in [4], in test [5], in test [7] and in test [8] was “inactive” each time. Moreover, the result in [3] was inactive.
In the case of `CN(C)CCC(c1ccccc1)c1ccccn1` (stereo not given), the Potency result in test [1], in test [4], in test [5], in test [6], in test [7] and in test [8] was “inactive” each time. Further, the call in test [3] was inactive.
Take `CCCCCCCCC/C=C/CC1CC(=O)OC1=O` (stereo not given): the Potency entry in test [1], in test [4], in test [5], in test [9], in test [6] and in test [7] was “inactive” throughout. In test [8], the Potency result was “inactive”. Moreover, in test [3], the compound was called inactive.

Values taken from PubChem BioAssay (Tox21).
